Measured values: PubChem BioAssay (EPA / NIEHS)
Records with an inconclusive call do not appear. Activity calls are given as the source filed them. The calls were made as follows, unless noted: active = hit-call score of the fitted dose curve at least 0.9, where 1 is the maximum; inconclusive = response in the unintended direction; inactive = score below 0.9.

What was measured:
[1] = target: Estrogen receptor beta (Homo sapiens) (UniProt Q92731); experiment: OT_ER_ERbERb_1440: Odyssey Thera (OT) 24-hour HEK293T Protein-Complementation Assay for Estrogen Receptor-beta/-beta Homodimer (AID 2283380);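 also: fluorescence gain from ER beta LBD homodimer complementation read by laser scanning cytometry; scored as signal increase over DMSO baseline for both agonists and antagonists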
In short: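 HEK293T cells stably expressing human ER-beta LBD (aa 310-547) PCA homodimer pair, dosed 24 h; formaldehyde-fixed, Draq5-stained. Readout: increase in nuclear (agonist) or nuclear plus cytoplasmic (antagonist) fluorescence intensity versus DMSO, gain-of-signal fitting.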

[2] = CEETOX_H295R_11DCORT: CeeTox H295R High-throughput Steroidogenesis Assay for 11-Deoxycortisol (11DCORT) (AID 2283432; active = hit-call score of the fitted dose curve at least 0.9, where 1 is the maximum; inactive = score below 0.9;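 as to AC50: human adrenal H295R cells prestimulated with 10 µM forskolin for 48 h; 11-deoxycortisol secreted into the medium measured by LC-MS/MS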); conditions: actives raise or lower the signal
In short: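 Adrenal carcinoma line H295R, run per OECD 456 with minor changes, was forskolin-stimulated (10 uM, 48 h) before a 48 h chemical exposure at 0.1% DMSO. Secreted 11-deoxycortisol was quantified by HPLC-MS/MS.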

[3] = CEETOX_H295R_OHPREG: CeeTox H295R High-throughput Steroidogenesis Assay for OH-Pregnenolone (OHPREG) (AID 2283434; active = hit-call score of the fitted dose curve at least 0.9, where 1 is the maximum; inactive = score below 0.9); conditions: actives raise or lower the signal
In short: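 Readout: HPLC-MS/MS of 17alpha-hydroxypregnenolone in medium after 48 h chemical exposure of H295R cells pretreated with forskolin. Values fitted bidirectionally relative to DMSO; chemicals reducing viability to 20–70% were retested after 10-fold dilution.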

[4] = CEETOX_H295R_OHPROG: CeeTox H295R High-throughput Steroidogenesis Assay for OH-Progesterone (OHPROG) (AID 2283435; active = hit-call score of the fitted dose curve at least 0.9, where 1 is the maximum; inactive = score below 0.9;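 as to AC50: human adrenal H295R cells primed 48 h with 10 µM forskolin; 17alpha-hydroxyprogesterone secreted into medium measured by HPLC-MS/MS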); conditions: actives raise or lower the signal
In short: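 Human adrenocortical H295R cells, passage 10 or lower, were treated with chemical for 48 h after forskolin priming, and hormone output in the medium was quantified by LC-MS/MS.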

[5] = CEETOX_H295R_CORTIC: CeeTox H295R High-throughput Steroidogenesis Assay for Corticosterone (CORTIC) (AID 2283437; active = hit-call score of the fitted dose curve at least 0.9, where 1 is the maximum; inactive = score below 0.9;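 also: corticosterone secreted into medium quantified by mass spectrometry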); conditions: actives raise or lower the signal
In short: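 Steps: seed H295R, adhere overnight; 10 uM forskolin 48 h; replace with chemical (0.1% DMSO) 48 h; extract medium with MTBE; quantify corticosterone by HPLC-MS/MS; score bidirectionally vs DMSO.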

[6] = CEETOX_H295R_CORTISOL: CeeTox H295R High-throughput Steroidogenesis Assay for Cortisol (AID 2283438; active = hit-call score of the fitted dose curve at least 0.9, where 1 is the maximum; inactive = score below 0.9;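 also: cortisol secreted into medium quantified by LC-MS/MS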); conditions: actives raise or lower the signal
In short: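 Steroidogenesis in H295R, per modified OECD 456: 48 h forskolin (10 uM), then 48 h exposure, 0.1% DMSO. Cortisol by extraction and tandem MS; viability by MTT (570/650 nm); cytotoxic chemicals diluted and re-tested.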

[7] = CEETOX_H295R_DOC: CeeTox H295R High-throughput Steroidogenesis Assay for DOC (AID 2283439; active = hit-call score of the fitted dose curve at least 0.9, where 1 is the maximum; inactive = score below 0.9); conditions: actives raise or lower the signal
In short: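 H295R, fsk 10 uM ×48 h pre, cmpd ×48 h (0.1% DMSO). Media → MTBE extr. → LC-MS/MS, DOC. Bidirectional fit vs DMSO; MTT viability same wells, re-test diluted if <70%.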

[8] = CEETOX_H295R_ESTRADIOL: CeeTox H295R High-throughput Steroidogenesis Assay for Estradiol (AID 2283440; active = hit-call score of the fitted dose curve at least 0.9, where 1 is the maximum; inactive = score below 0.9;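 also: estradiol secreted into medium quantified by LC-MS/MS after dansyl derivatisation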); conditions: actives raise or lower the signal
In short: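 H295R adrenocortical cells were prestimulated with 10 uM forskolin for 48 h, then exposed to test chemical in 0.1% DMSO for 48 h. Medium estradiol was extracted with MTBE, dansyl-derivatized and quantified by HPLC-MS/MS; bidirectional fit versus DMSO.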

[9] = CEETOX_H295R_ESTRONE: CeeTox H295R High-throughput Steroidogenesis Assay for Estrone (AID 2283441; active = hit-call score of the fitted dose curve at least 0.9, where 1 is the maximum; inactive = score below 0.9;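 also: estrone secreted into medium measured by LC-MS/MS after dansyl derivatization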); conditions: actives raise or lower the signal
In short: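 Forskolin-stimulated H295R cells are treated 48 h with chemical, and estrone in the medium is measured by LC-MS/MS. Activity is fitted in both directions relative to DMSO controls, with chemicals diluted until MTT viability reaches at least 70%.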

[10] = target: Bile acid receptor (Homo sapiens) (UniProt Q96RI1); experiment: OT_FXR_FXRSRC1_1440: Odyssey Thera (OT) 24-hour HEK293T Protein-Complementation Assay for Farnesoid X receptor/SRC-1 Co-activator (AID 2283384)
In short: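 Single endpoint, analysed for increased fluorescence against DMSO controls. HEK293T cells carrying FXR and SRC-1 linked to complementary reporter halves were exposed to chemicals for 24 h before reading.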

[11] = target: Estrogen receptor (Homo sapiens) (UniProt P03372); experiment: OT_ERa_GFPERaERE_0480: Odyssey Thera (OT) 8-hour HeLa Transcription Induction Assay for Estrogen Receptor (AID 2283381; active = hit-call score of the fitted dose curve at least 0.9, where 1 is the maximum; inactive = score below 0.9)
In short: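 An 8 h HeLa transcription-induction format with a GFP reporter under ERE control, read by fluorescence microscopy; single endpoint fitted positively with DMSO as baseline.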

[12] = target: Estrogen receptor (Homo sapiens) (UniProt P03372); experiment: OT_ERa_GFPERaERE_0120: Odyssey Thera (OT) 2-hour HeLa Transcription Induction Assay for Estrogen Receptor (AID 2283382)
In short: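 Two-hour compound treatment of HeLa cells preceded microscopy imaging of an inducible fluorescent reporter. Image-based quantification gave one endpoint, analysed for signal increase relative to DMSO controls.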

[13] = target: Peroxisome proliferator-activated receptor gamma (Homo sapiens) (UniProt P37231); experiment: OT_PPARg_PPARgSRC1_1440: Odyssey Thera (OT) 24-hour Protein-Complementation Assay for Peroxisome Proliferator-activated Receptor Gamma/ SRC-1 Co-activator (AID 2283388)
In short: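 HEK293T cells transiently transfected with PPARg and SRC-1 fused via (Gly4Ser)2 linker to split Venus YFP fragments (IFP1/IFP2) were dosed 24 h; fixed, Draq5-stained, imaged at 488/635 nm; nuclear/cytoplasmic fluorescence ratio scored versus DMSO baseline, gain-of-signal.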

[14] = target: Bile acid receptor (Homo sapiens) (UniProt Q96RI1); experiment: OT_FXR_FXRSRC1_0480: Odyssey Thera (OT) 8-hour HEK293T Protein-Complementation Assay for Farnesoid X receptor/SRC-1 Co-activator (AID 2283383)
In short: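 Readings were taken 8 h after dosing HEK293T cells in a split-reporter complementation format pairing FXR with SRC-1. Increased fluorescence relative to DMSO-treated wells defined activity.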

[15] = target: Retinoic acid receptor RXR-alpha (Homo sapiens) (UniProt P19793); experiment: OT_NURR1_NURR1RXRa_0480: Odyssey Thera (OT) 8-hour HEK293T Protein Complementation Assay for Nurr1/retinoid X receptor (RXR) (AID 2283385)
In short: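 Gain in fluorescent complementation signal over DMSO, measured 8 hours after chemical dosing of human kidney HEK293T cells, indicated enhanced Nurr1–RXRα association.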

[16] = target: Retinoic acid receptor RXR-alpha (Homo sapiens) (UniProt P19793); experiment: OT_NURR1_NURR1RXRa_1440: Odyssey Thera (OT) 24-hour HEK293T Protein Complementation Assay for Nurr1/retinoid X receptor (RXR) (AID 2283386)
In short: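 Cell-based binding reporter: HEK293T cells, 24 h exposure, fluorescence-detected fragment complementation, DMSO as baseline.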

[17] = target: Agonist Androgen Response Element (ARE), AR (gene 367) (UniProt P10275); experiment: OT_AR_ARELUC_AG_1440: Odyssey Thera (OT) 24-hour CHO-K1 Luciferase Assay for Agonist Androgen Response Element (ARE) (AID 2283379)
In short: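 Luminescence increase above DMSO, read after a 24 h compound treatment of CHO-K1 cells expressing an androgen response element luciferase reporter, gives the single primary endpoint; concentration-response fitting used the positive direction.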

[18] = target: Peroxisome proliferator-activated receptor gamma (Homo sapiens) (UniProt P37231); experiment: OT_PPARg_PPARgSRC1_0480: Odyssey Thera (OT) 8-hour Protein-Complementation Assay for Peroxisome Proliferator-activated Receptor Gamma / SRC-1 Co-activator (AID 2283387)
In short: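 Protein-fragment complementation in HEK293T: Venus YFP halves (residues 1-158, 159-239, mutated to IFP1/IFP2) fused to PPARg/SRC-1. 8 h exposure; N/C ratio at 488 nm; DMSO negative control.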

[19] = CEETOX_H295R_ANDR: CeeTox H295R High-throughput Steroidogenesis Assay for Androstenedione (ANDR) (AID 2283436; active = hit-call score of the fitted dose curve at least 0.9, where 1 is the maximum; inactive = score below 0.9;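 also: human H295R adrenal cells exposed for 48 h with androstenedione measured in medium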); conditions: actives raise or lower the signal
In short: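 Steroidogenesis in H295R adrenal cells after 48 h dosing; androstenedione quantified by LC-MS/MS, with DMSO as negative control and baseline for bidirectional curve fitting.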

[20] = target: mouse Estrogen Receptor alpha (Era), Esr1 (gene 13982) (UniProt P19785); experiment: NVS_NR_mERa: NovaScreen (NVS) Nuclear Receptor Binding Assay for mouse Estrogen Receptor alpha (Era) (AID 2283378);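 also: hit means loss of bound radioligand signal relative to DMSO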
In short: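 Cell-free radioligand binding with extracted mouse Era protein; competitive displacement of radiolabelled ligand, read by filter-based scintillation counting 18 hours after dosing. Loss of signal versus DMSO baseline taken as binding; single screening concentration 25 uM, actives followed in concentration series.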

Measured: AC50

Chain of mouse Estrogen Receptor alpha (Era), Esr1 (gene 13982) (P19785 whole entry, looked up): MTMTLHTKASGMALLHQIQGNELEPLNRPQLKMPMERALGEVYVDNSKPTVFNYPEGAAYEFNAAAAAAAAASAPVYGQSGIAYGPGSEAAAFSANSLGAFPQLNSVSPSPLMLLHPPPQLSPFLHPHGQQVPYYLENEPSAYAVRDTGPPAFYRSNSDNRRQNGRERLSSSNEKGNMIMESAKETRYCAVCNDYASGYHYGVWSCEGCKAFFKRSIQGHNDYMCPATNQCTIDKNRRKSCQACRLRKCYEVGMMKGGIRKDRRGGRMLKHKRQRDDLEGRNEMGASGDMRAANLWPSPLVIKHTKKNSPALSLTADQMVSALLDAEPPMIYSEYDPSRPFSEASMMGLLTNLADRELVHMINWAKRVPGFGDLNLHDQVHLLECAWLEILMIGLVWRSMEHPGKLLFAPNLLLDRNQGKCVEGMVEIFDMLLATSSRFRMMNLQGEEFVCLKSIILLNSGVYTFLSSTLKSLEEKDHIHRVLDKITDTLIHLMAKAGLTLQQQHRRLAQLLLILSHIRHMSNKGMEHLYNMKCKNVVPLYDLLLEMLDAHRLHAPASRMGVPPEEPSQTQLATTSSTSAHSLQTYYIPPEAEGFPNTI
Chain of Estrogen receptor beta (Homo sapiens) (Q92731 whole entry, looked up, the tested form may be a part): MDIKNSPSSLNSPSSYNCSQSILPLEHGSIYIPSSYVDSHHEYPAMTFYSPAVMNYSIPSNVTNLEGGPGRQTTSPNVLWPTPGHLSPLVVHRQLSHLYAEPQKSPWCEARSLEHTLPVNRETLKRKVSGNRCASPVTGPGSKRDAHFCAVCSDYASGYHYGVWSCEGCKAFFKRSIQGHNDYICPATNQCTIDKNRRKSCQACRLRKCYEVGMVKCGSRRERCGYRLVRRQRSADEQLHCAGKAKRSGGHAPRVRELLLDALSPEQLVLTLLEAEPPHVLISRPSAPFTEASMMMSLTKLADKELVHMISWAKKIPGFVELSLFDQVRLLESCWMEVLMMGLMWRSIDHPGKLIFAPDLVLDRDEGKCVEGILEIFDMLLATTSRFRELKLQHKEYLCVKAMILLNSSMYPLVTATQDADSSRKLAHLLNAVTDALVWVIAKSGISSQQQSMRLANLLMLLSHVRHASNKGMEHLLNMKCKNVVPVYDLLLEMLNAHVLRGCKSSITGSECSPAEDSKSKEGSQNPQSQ
Chain of Peroxisome proliferator-activated receptor gamma (Homo sapiens) (P37231 whole entry, looked up, the tested form may be a part): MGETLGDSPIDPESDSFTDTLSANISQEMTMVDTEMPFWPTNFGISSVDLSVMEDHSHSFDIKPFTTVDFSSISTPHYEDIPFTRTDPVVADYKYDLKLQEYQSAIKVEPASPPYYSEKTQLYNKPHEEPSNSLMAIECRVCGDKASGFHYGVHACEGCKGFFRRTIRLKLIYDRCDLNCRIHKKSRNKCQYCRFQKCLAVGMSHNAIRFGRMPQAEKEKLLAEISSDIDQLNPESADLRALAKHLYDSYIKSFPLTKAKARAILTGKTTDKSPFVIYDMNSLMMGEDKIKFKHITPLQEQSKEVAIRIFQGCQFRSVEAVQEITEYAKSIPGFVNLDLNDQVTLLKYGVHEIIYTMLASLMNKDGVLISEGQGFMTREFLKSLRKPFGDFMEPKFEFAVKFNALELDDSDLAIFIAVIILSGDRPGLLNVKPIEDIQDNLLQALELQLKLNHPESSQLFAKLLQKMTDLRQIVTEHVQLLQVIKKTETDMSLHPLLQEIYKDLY
Chain of Bile acid receptor (Homo sapiens) (Q96RI1 whole entry, looked up): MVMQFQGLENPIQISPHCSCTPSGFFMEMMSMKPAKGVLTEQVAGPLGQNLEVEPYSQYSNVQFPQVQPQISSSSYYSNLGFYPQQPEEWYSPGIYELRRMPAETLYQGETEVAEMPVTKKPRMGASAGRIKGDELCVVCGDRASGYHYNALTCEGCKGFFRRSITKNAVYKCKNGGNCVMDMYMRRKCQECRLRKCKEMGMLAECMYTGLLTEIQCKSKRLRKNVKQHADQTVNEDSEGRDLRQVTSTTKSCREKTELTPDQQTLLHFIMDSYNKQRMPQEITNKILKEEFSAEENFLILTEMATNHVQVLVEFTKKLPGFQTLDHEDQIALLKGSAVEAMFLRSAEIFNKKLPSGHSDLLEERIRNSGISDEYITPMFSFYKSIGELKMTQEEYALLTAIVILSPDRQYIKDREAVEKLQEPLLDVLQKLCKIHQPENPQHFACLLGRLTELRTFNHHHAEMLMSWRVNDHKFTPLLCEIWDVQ
Chain of Estrogen receptor (Homo sapiens) (P03372 whole entry, looked up): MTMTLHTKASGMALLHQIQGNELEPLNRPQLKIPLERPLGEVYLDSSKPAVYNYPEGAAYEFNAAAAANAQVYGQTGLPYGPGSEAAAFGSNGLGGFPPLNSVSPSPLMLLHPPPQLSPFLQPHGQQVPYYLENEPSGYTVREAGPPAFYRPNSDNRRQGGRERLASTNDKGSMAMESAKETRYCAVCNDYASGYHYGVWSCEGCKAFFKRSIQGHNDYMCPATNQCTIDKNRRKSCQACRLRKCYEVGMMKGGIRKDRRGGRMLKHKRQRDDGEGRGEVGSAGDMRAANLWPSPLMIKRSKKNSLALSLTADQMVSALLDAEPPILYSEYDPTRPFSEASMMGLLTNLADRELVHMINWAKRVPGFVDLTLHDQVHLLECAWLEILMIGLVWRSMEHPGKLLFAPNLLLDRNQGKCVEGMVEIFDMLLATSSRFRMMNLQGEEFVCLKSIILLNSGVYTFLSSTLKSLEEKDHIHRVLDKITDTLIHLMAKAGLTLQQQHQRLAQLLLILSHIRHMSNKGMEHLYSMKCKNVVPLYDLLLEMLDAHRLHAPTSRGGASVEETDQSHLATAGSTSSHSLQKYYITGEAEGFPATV
Chain of Agonist Androgen Response Element (ARE), AR (gene 367) (P10275 whole entry, looked up): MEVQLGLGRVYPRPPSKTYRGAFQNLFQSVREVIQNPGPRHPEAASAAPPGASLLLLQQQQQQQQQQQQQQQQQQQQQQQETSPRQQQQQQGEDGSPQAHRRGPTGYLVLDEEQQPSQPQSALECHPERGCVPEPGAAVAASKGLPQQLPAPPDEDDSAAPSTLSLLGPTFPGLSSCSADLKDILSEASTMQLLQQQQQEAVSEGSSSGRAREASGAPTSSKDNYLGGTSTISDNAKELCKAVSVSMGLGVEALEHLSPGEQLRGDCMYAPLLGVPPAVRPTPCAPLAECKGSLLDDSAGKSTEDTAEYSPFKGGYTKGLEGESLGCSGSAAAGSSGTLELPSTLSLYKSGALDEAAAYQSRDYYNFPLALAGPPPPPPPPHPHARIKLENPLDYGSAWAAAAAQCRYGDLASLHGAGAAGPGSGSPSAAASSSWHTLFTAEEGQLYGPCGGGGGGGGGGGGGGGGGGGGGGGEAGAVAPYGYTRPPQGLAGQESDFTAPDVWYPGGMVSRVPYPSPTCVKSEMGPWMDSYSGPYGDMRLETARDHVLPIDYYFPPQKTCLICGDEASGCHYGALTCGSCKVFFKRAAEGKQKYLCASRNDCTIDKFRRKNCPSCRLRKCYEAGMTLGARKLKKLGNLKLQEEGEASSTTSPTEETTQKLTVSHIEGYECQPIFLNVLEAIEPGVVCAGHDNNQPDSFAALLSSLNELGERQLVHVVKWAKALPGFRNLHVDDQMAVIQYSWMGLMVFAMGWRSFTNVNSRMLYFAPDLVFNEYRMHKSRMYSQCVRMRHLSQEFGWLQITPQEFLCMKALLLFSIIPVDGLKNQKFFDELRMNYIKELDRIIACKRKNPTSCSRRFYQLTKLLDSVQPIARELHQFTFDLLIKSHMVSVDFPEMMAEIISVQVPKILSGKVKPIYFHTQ
Chain of Retinoic acid receptor RXR-alpha (Homo sapiens) (P19793 whole entry, looked up, the tested form may be a part): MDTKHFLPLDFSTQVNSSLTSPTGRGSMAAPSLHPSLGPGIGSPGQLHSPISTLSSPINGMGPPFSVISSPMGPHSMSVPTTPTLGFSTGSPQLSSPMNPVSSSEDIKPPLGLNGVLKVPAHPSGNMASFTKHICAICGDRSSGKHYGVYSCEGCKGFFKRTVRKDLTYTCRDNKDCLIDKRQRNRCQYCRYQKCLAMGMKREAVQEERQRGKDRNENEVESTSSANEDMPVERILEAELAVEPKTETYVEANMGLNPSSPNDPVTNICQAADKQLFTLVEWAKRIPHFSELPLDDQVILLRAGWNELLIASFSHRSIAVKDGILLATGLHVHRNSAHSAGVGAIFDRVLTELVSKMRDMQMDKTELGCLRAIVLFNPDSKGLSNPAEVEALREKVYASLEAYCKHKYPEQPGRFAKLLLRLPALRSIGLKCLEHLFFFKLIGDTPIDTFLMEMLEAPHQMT

CCCCC/C=C\C/C=C\CCCCCCCC(=O)OC
inactive: [1]

CCCCCCCCCCCCCOP(=O)(O)O
inactive: [1] | [2] | [3] | [4] | [5] | [6] | [7] | [8] | [9]

CC/C=C\C/C=C\C/C=C\CCCCCCCC(=O)O
inactive: [10]

CC(=O)[C@H]1[C@H](C#N)C[C@H]2[C@@H]3CC=C4C[C@@H](O)CC[C@]4(C)[C@H]3CC[C@@]21C
inactive: [10]

CN(C)c1ccc(C(=N)c2ccc(N(C)C)cc2)cc1
active: [3] 3.27 µM
inactive: [2] | [4] | [5] | [7] | [8] | [9]

O=C1C(N(CO)C(=O)NCO)N(CO)C(=O)N1CO (configuration not stated)
inactive: [1] | [11] | [12] | [13]

CCCCCc1ccc(Cl)cc1
inactive: [11] | [12] | [14] | [10] | [15] | [16] | [13]

Oc1ccc(Cl)cc1Cc1cc(Cl)ccc1O
active: [15] 11.7 µM | [16] 11.2 µM | [2] 6.93 µM
not listed: [1] | [10] | [14] | [20]
inactive: all other assays above

CC(C)c1ccc2c(C(C)C)cc(C(C)C)c(S(=O)(=O)O)c2c1
inactive: [17] | [11] | [12] | [14] | [15] | [13]

Cn1c([N+](=O)[O-])cnc1COC(N)=O
inactive: [11] | [12] | [15] | [16] | [18] | [13]

CC(C)(C)c1ccc(OC(=O)c2ccccc2O)cc1
inactive: [11] | [12] | [13]
active: [14] 35.6 µM | [10] 75.9 µM | [15] 50 µM | [16] 89 µM

CCCCCCCC[N+](C)(CCCCCCCC)CCCCCCCC
inactive: [11] | [18] | [13]
active: [20] 0.338 µM | [12] 12.4 µM

NC(=O)c1ccccc1O
inactive: [11] | [12] | [14] | [10] | [15] | [16] | [13]

CNC(=S)NN
active: [15] 50 µM
inactive: [11] | [12] | [16] | [18] | [13]

COC(=O)c1c(C)cc(O)c(C)c1O
active: [1] 56.4 µM | [4] 26.3 µM
inactive: [11] | [12] | [18] | [13] | [3] | [8] | [9]

CC(C)=CCC[C@H](C)CCO
inactive: [11] | [12] | [16] | [13]
active: [17] 0.239 µM | [15] 75.8 µM

CCN(CCC#N)c1ccc(N=Nc2c(Cl)cc([N+](=O)[O-])cc2Cl)cc1
inactive: [11] | [12] | [10] | [13]
active: [14] 29 µM | [15] 67.7 µM | [16] 50 µM

C=CC(=O)NC(C)(C)CS(=O)(=O)O
inactive: [1] | [11] | [12] | [18] | [13]

CC(C)(C)c1ccc(-c2ccc(C(C)(C)C)cc2)cc1
inactive: [17] | [11] | [12] | [13]
active: [14] 33.5 µM | [10] 76.6 µM | [15] 85.6 µM | [16] 78.3 µM

S=C(NC1CCCCC1)NC1CCCCC1
inactive: [20] | [2] | [3] | [4] | [5] | [6] | [7] | [8] | [9]

CCCCC/C=C\CCC=O
active: [17] 1.31 µM
not listed: [1] | [8] | [9] | [10] | [14] | [18] | [20]
inactive: all other assays above

CCCCOCCOC(=O)COc1nc(Cl)c(Cl)cc1Cl
inactive: [11] | [12] | [14] | [10] | [16] | [13]

O=c1cc(-c2ccccc2)oc2ccccc12
inactive: [17] | [11] | [12] | [15] | [16] | [13]

Cc1cc(C)c(C)cc1C
inactive: [11] | [12] | [14] | [15] | [16] | [13]

CC=C1CC2C=CC1C2 (configuration not stated)
inactive: [1] | [11] | [12] | [14] | [10] | [15] | [16] | [13]

NC(=O)N=NC(N)=O
inactive: [1] | [11] | [10] | [18] | [13]
active: [12] 12.1 µM

CC(C)c1ccc2cc(C(C)C)ccc2c1
inactive: [1] | [11] | [12] | [15] | [13]
active: [16] 97.6 µM

C#CC1(O)CC[C@H]2[C@@H]3CCC4=CCCC[C@@H]4[C@H]3CC[C@@]21C (some centres not stated)
inactive: [3] | [5]
active: [20] 6.99 µM | [2] 7.32 µM | [4] 7.02 µM | [6] 7.01 µM | [7] 2.03 µM

CCOC(=O)CC
inactive: [11] | [12] | [14] | [10] | [16] | [13]

c1ccc2c(c1)ccc1cc3c(ccc4ccccc43)cc12
inactive: [11] | [12] | [14] | [10] | [16]

CCCc1ccc(OC)cc1
inactive: [17] | [11] | [12] | [18] | [13]

CC(C)(C)c1ccc(N)cc1
inactive: [11] | [12] | [15] | [16] | [18] | [13]
